The source of these data is PubChem BioAssay (NCI).

Compounds without any hit were thinned out: in the full panel of roughly 83,000, 20% have a hit.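 Single-concentration screen, 48 h exposure, 96-well plates. Endpoint: percent growth. Below 10 = active.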 A number with no mark means an inactive call. The source made the active and inactive calls.

This assay deals with HOP-92 NSCLC. Kind of assay: NCI-60 one-dose screen, 48 h (100 = growth as untreated, 0 = no growth, -100 = all killed). The following applies: 10 µM unless noted. As for the experimental part: Growth inhibition of the HOP-92 human Non-Small Cell Lung tumor cell line is measured as a screen for anti-cancer activity. Cells are grown in 96 well plates and exposed to the test compound for 48 hours. Compounds are tested at a single concentration, which is 10^-5 M for most compounds. The reported endpoint is percent growth (GI% or GIPRCNT), where numbers from 0 - 100% represent growth inhibition, and numbers from -100% - 0 represent cell death. For example, a value of 40 represents 60% growth inhibition. A value of 0 means no net growth occurred over the course of the experiment. A value of -40 indicates 40% of cells at the beginning of the experiment died by the end of the experiment. A value of -100 means all cells are dead at the end of the experiment.
NCI-60 Human Tumor Cell Lines Screen was performed using the standard one-dose NCI protocol, which is described in more detail at https://dtp.cancer.gov/discovery_development/nci-60/default.htm.
Compounds with GIPRCNT values below 10 were considered active. Activity score was based on GIPRCNT using the following formula: […]
Score is 0 for GIPRCNT values of 100 or above, 50 for GIPRCNT values of 0, and 100 for GIPRCNT values of -100.
For `CCCCCCCC/C=C\CCCCCCCCOc1cccc(CC(=O)NCC[N+]2(C)CCCC2)c1`, the growth was 92.7%.

Turning to `Cc1nc2cc(Nc3nc(Cl)nc(Nc4ccc(F)cc4)n3)ccc2n1Cc1ccccc1`, the growth was 50.7%.

For the molecule `CCCCC1COc2cccc3c(SCC(=O)N(C)c4cccc5ccccc45)cc[n+]1c23` (stereo not given), the growth is 105%.

With `COc1ccc(-c2cc(=O)oc3c4c(ccc23)OCN(Cc2ccc(F)cc2)C4)cc1`, the growth was 47.8%.

For the molecule `COc1cccc(C2C3=C(COC3=O)N(CCO)c3cc4c(cc32)CCC4)c1` (stereo not given), the growth was 48.2%.

Take `OC[C@@H](O)[C@@H](O)CO`: the growth is 101%.

Consider `Cc1ccc(-c2c3c(N)c4c(nc3nc3c2c(C)nn3-c2ccccc2)CCCC4)cc1`, for which the growth was 81.6%.

Take `C=CC(=O)N1CC2(CC(n3nc(-c4ccc(Oc5ccccc5)cc4)c4c(N)ncnc43)C2)C1`: the growth is 20%.

With `FC(F)(F)c1cc(CNc2nc(Cl)ncc2Br)cc(C(F)(F)F)c1`, the growth is 71%.

On to `COc1ccc(/C=N/NC(=O)c2cnn3c2NC(c2ccccc2)C3)cc1OC1CCCC1` (stereo not given), for which the growth was 94%.

In the case of `O=[N+]([O-])c1ccc2nc(N/N=C/c3ccc(O)cc3)sc2c1`, the growth was 58.9%.

Take `COc1ccc(NC(=O)c2ccc3c(c2)nc(-c2ccc(Cl)cc2)n3-c2cc(C(C)(C)C)[nH]n2)cc1`: the growth was 59.3%.

On to `COc1nc2c(cc1S(=O)(=O)c1ccccc1)CCc1c-2cnn1-c1cccc(Cl)c1`, for which the growth is 46.6%.

On to `COc1cc(/C=C/C(=O)C2=C(/C=C/c3ccc(O)c(OC)c3)NC(=O)NC2c2ccc(O)c(OC)c2)ccc1O` (stereo not given), for which the growth is 88.9%.

Regarding `Cc1ccccc1-n1nnc(C(=O)Nc2ccc(-c3ccccc3)cn2)c1C`, the growth is 74.3% [50 µM].

As for `O=C1NC(=O)C(CSc2ccccc2)(c2ccccc2)N1` (stereo not given), the growth is 90.8%.

On to `O=C(CCc1nnc2sc(-c3ccccc3)nn12)c1nc2ccccc2[nH]1`, for which the growth was 49.1%.

Turning to `FCOC(C(F)(F)F)C(F)(F)F`, the growth was 120%.

In the case of `CCOC(=O)c1cn2c3c(cc(F)cc3c1=O)C(CC)c1ccccc1C2` (stereo not given), the growth was 95.6%.

With `Cc1cc(NS(=O)(=O)c2ccc(NC(=O)COc3ccc(-c4cc5ccccc5[nH]4)cc3)cc2)no1`, the growth is 5.04% (active).

Regarding `COc1ccc(-n2ncc3c2ccc2cc(S(=O)(=O)c4ccccc4)c(=O)n(C)c23)cc1`, the growth was 37.2%.

On to `O=C(N/N=C(\CS(=O)(=O)c1ccccc1)c1cc2ccccc2oc1=O)c1ccccc1`, for which the growth was 117%.

In the case of `Cc1cccc2c(=O)c3c(sc12)c(NCCCN)nc1ccccc13`, the growth is 31.5%.

With `CCOC(=O)c1[nH]c2cc(Cl)ccc2c1[C@@H](C(=O)NC(C)(C)C)N(CC)C(=O)CCCCC#Cc1cccc2c1CN(C1CCC(=O)NC1=O)C2=O` (stereo not given in full), the growth was 6.15% (active).

`Oc1ccccc1/C=N/Nc1nc2ccccc2s1`: the growth is 44.5%.

For the molecule `CCCCCCCC/C=C\CCCCCCCCOc1cccc(CC(=O)NCC[N+](C)(C)C)c1`, the growth is 74.2%.

Consider `CSC1=CC(=O)c2ccccc2C1=O`, for which the growth is -29% (active).

As for `COc1cc(OCc2cccc(-c3ccc(C(O)c4nccs4)cc3)c2C)cc(OC)c1C=O` (stereo not given), the growth was 62.5%.

As to `CCOC(=O)C(CC(c1ccccc1)N1CCCCC1)[N+](=O)[O-]` (stereo not given), the growth is 78.4%.

In the case of `CC(=O)c1cc(C)c(OC(=O)c2ccccc2)c(C)c1`, the growth is 96.1%.

`CCCCCCCC/C=C\CCCCCCCCOc1cccc(CC(=O)NCC[N+]2(C)CCCCC2)c1`: the growth is 86.9%.

Take `Cc1ccccc1-c1cc(-c2ccc(Br)s2)[nH]c(=O)c1C#N`: the growth was 77.9%.

Turning to `CCC(C)[C@H]1O[C@]2(CC[C@@H]1C)C[C@@H]1C[C@@H](C/C=C(\C)[C@@H](OC3C[C@H](OC)C(O[C@H]4C[C@H](OC)[C@@H](O)[C@H](C)O4)[C@H](C)O3)[C@@H](C)/C=C/C=C3\CO[C@@H]4[C@H](O)C(C)=C[C@@H](C(=O)O1)[C@]34O)O2` (stereo not given in full), the growth is -6.11% (active).

Regarding `CC(=O)Nc1ccc(S(=O)(=O)N/N=C\c2ccc(Cl)c(Cl)c2)cc1`, the growth is 72.1%.

For the molecule `Cc1cc(=O)[nH]n1-c1cc(Cl)ccc1N`, the growth is 114%.

For the molecule `COc1ccc2nc(-n3nc(C)cc3C)c(-n3nc(C)cc3C)nc2c1`, the growth was 115%.

As for `O=C(Nc1ccc(Cl)c(Cl)c1)OCn1ncc2ccc([N+](=O)[O-])cc21`, the growth is 62.6%.

In the case of `O=C(COc1cccc(/C=C2\COc3ccccc3C2=O)c1)c1ccccc1`, the growth was 91.5%.

Take `CCN(CC)c1ccc2c(c1)OS(=O)(=O)N=C2`: the growth is 85.4%.

With `COc1ccc(/C=C2\SC(=O)N(CN3CCN(c4cc5c(cc4F)c(=O)c(C(=O)O)cn5C4CC4)CC3)C2=O)cc1`, the growth was 101%.
